Screening results from PubChem BioAssay.
PNC assembly inh = inhibitors of perinucleolar compartment assembly. activity change (PNC), negative = inhibition, % at 10 µM. PC3M PTB-GFP, PNC prevalence imaging, 16 h; hits give low values. hit rate 3.1% among 140,000;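 active = readout at or below -70, meaning at least 70% loss of cells showing the perinucleolar compartment, a nuclear body marking cancer cells; inconclusive = readout between -30 and a set limit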
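Compounds are pinned in duplicate onto adhered PC3M cells stably expressing GFP-tagged PTB and incubated 16 h at 37 C. Cells are then fixed, nuclei stained with Hoechst, and PNC-positive cells counted.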
HPGD block = blocks human HPGD enzyme activity | P15428 | purified HPGD, NADH fluorescence kinetic, PGE2 substrate | Potency, µM, hits mostly inhibitors | hit rate 4.3% among 150,000 | AID 894
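20 nM HPGD preincubated 15 min at room temperature with compound in 50 mM Tris-HCl pH 8, 0.01% Tween 20. Started with 1 mM NAD+ and 30 uM prostaglandin E2; NADH fluorescence (360/450 nm) read 5 times over 30-s intervals, last minus first.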
IMPase inh = cell-permeable inhibitors of inositol monophosphatase (IMPase). P97697. CHO-M1 cells, IP1 accumulation, HTRF TR-FRET ratio. inhibition (IP1 accumulation), % at 46.1 µM. 120,000 tested, under 10 active; active = well fitted curve in the direction sought with a large enough effect in the signal ratio, not every such curve was filed as active; inconclusive = small, poorly fitted or top-dose-only effect, or a change in a side signal; inactive = no such curve, though single readings can be large or run the other way; the % refers to the signal ratio;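 also: cells stimulated with carbachol in lithium chloride buffer; higher means more IMPase inhibition seen as more IP1 and lower FRET ratio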
Target sequence (P97697 whole entry, looked up): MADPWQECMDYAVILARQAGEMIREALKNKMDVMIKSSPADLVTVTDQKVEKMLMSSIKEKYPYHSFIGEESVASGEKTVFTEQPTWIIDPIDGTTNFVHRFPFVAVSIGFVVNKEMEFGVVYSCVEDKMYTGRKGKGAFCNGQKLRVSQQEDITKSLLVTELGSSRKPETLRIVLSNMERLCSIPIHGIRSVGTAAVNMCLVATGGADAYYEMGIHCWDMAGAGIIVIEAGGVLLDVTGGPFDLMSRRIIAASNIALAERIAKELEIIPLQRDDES
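Measured: the HTRF emission ratio (665/620 nm) plus the 620 nm donor channel, each fitted to the Hill equation to give AC50. Cells were CHO-M1 given compounds up to 46 uM and a 30 min carbachol stimulation at 37C.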
ALDH1A1 inh = inhibitors of human aldehyde dehydrogenase 1A1; Purified ALDH1A1, NADH fluorescence, propionaldehyde substrate; AID 1030; hit rate 7.3% among 220,000; P00352; Potency, µM (doses to about 75.3 µM), actives largely listed as inhibitors
Target sequence (P00352 whole entry, looked up): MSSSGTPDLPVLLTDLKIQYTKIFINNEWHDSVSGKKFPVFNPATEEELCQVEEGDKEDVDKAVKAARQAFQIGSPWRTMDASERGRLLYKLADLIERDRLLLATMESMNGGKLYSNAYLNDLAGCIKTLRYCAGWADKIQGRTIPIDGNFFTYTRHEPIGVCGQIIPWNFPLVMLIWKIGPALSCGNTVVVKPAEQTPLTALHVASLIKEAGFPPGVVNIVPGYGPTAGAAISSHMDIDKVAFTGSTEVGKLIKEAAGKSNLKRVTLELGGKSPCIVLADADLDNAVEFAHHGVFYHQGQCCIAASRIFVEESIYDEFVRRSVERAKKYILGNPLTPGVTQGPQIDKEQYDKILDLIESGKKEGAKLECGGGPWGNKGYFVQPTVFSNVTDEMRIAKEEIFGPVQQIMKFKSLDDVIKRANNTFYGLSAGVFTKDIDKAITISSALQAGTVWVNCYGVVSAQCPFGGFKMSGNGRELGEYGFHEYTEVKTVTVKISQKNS
IMPase Li cell = cell-permeable IMPase inhibitors with lithium potentiation | hit rate 0.35% among 210,000 | CHO-M1 cells, IP1 TR-FRET (IP-One), carbachol + lithium | Potency, µM (doses to about 59.4 µM), actives largely listed as inhibitors; active = well fitted inhibition curve with a large enough effect; inconclusive = small, poorly fitted or top-dose-only effect; inactive = no such curve, though single readings can be large or run the other way;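 also: IP1 builds up when IMPase is blocked and the TR-FRET signal falls; nearly all actives have a fitted effect of over 50% in size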
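CHO cells stably expressing M1 receptor (2000/well) were cultured 16–30 h, then exposed to compounds with a small lithium addition for 30 min at 37C. IP1 was measured by TR-FRET competition; AC50 from Hill fits.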
Numbers stand for hits; 0 = inactive; ? = inconclusive; - = no result shown; [ ] = dose if it differs, or a comment. Rows were chosen to be rich in hits. Some 11% of all compounds tested hit in one or more screens of this group. Unless noted, calls follow the shape of the dose curve; as a rule, active = well fitted inhibition curve with a large enough effect (not every such curve was filed as active); inconclusive = small, poorly fitted or top-dose-only effect, or another doubt; inactive = no such curve, though single readings can be large or run the other way.

SMILES | PNC assembly inh | HPGD block | IMPase inh | ALDH1A1 inh | IMPase Li cell
O=C(Nc1cc(C(F)(F)F)ccc1N1CCOCC1)C1Cc2ccccc2CN1C(=O)c1ccco1 (stereo not given) | 0 | ? | 0 | 22µM | 0
N#Cc1c(Nc2cccc(F)c2)sc2c(O)cc(=O)[nH]c12 | - | - | - | 0 | 0
Cc1ccc(-n2nc(C)c3c2OC(N)=C(C#N)C3c2ccncc2)cc1 (stereo not given) | 0 | 0 | 0 | ? | 0
COc1cccc2cc(C(=O)NCCc3c[nH]c4ccccc34)c(=O)oc12 | - | - | - | 0 | 0
CCN(CC)c1ccc(/C=C2/C(=O)c3ccc(C(=O)O)cc3C2=O)cc1 | 0 | 11µM | - | 8.9µM | 0
CSCC[C@@H](N)C(=O)O | - | - | - | 0 | 0
O=c1c(O)c(-c2cccc(O)c2)oc2ccccc12 | - | 28µM | 0 | ? | 0
O=C(NCc1cccc(F)c1)C1CCN(S(=O)(=O)Cc2ccccc2)CC1 | 0 | 0 | 0 | 0 | 0
O=C(NC(=S)Nn1cnc2c(cnn2-c2ccccc2)c1=O)c1ccccc1 | ? | 0 | 0 | 18µM | 0
CC1COC(C)(CC(=O)NN2C(=O)c3ccccc3C2=O)O1 (stereo not given) | - | - | - | 0 | 0
CCC(C)NC(=O)C1CCC(=O)N(c2ccc3c(c2)OCO3)C1c1ccc(OC)cc1 (stereo not given) | 0 | 0 | 0 | 6.3µM | 0
O=C(CSc1ccsc1[N+](=O)[O-])NCc1ccco1 | - | - | - | 0 | 0
COC(=O)C1C(=O)c2c([nH]c(C(=O)OC3CCCCC3)c2C)CC1C (stereo not given) | 0 | 0 | 0 | 0 | 0
NNC(=O)c1sc2cc(C(F)(F)F)cnc2c1-c1cccnc1 | - | - | - | ? | 0
CCOC(=O)c1c(NC(=O)Cc2cccs2)sc(C)c1C | 0 | ? | 0 | 13µM | 0
CCOC(=O)c1c(NC(=S)NCCc2ccccc2)sc2c1CC(C(C)C)OC2 (stereo not given) | ? | 0 | 0 | 25µM | 0
CCCCS(=O)(=O)c1nc(-c2ccc(Br)cc2)cc(-c2ccccc2)c1C#N | - | - | 0 | - | -
COc1ccc(OC2C(O)COC2/C=C/C#Cc2ccc(F)cc2F)cc1 (stereo not given) | - | - | - | 0[13.5 µM] | -
C=CC1=C2C=C(C3CC3)N(CCOC)C=C2C(=O)C(C)(OC(=O)c2ccco2)C1=O (stereo not given) | - | 0 | - | 0[13.5 µM] | 0
Cn1c(N)c(C(=O)COC(=O)c2cccs2)c(=O)n(C)c1=O | 0 | 0 | 0 | 14µM | 0
CC1CN(c2ccc(NC(=O)c3ccco3)cc2C(=O)O)CC(C)O1 (stereo not given) | - | - | - | 0 | -
Cc1[nH]nc2c1C1(C(=O)Nc3ccc([N+](=O)[O-])cc31)C(C#N)=C(N)O2 (stereo not given) | 0 | 0 | 0 | 0 | 0
O=C(NNc1c(Cl)cncc1Cl)c1sccc1Cl | - | - | - | 0 | -
CN(Cc1ccco1)c1nc(-c2cccnc2)nc2ccccc12 | - | - | - | 32µM | 0
O=C1CCN(c2ccc([N+](=O)[O-])cc2F)CC1 | - | - | - | 8.9µM | 0
SMILES | PNC assembly inh | HPGD block | IMPase inh | ALDH1A1 inh | IMPase Li cell
CCOC(=O)N1CCC(N(CCOC)C(=O)Nc2ccc(CC)cc2)CC1 | 0 | 0 | ? | 0 | 0
Cc1ccc(OCC(=O)Nc2ccccc2-c2ccccc2)cc1 | 0 | 0 | 0 | 0 | 0
Cc1nc(SCC(=O)c2cccs2)c2oc3ccccc3c2n1 | 0 | 13µM | 0 | 0 | 0
COc1ccc(Oc2cnn(-c3ccccc3)c(=O)c2Br)cc1 | - | - | - | 25.1µM | ?
CC(C)C[C@@H](CC(=O)N[C@@H](CCC(=O)O)CC(=O)O)NC(=O)[C@@H]1CNCC[C@H]1NC(=O)C[C@@H](NC(=O)C[C@H](Cc1c[nH]c2ccccc12)NC(=O)[C@@H]1CNCC[C@H]1N)C(C)C | - | 0 | - | 0 | 0
COc1ccc(S(=O)(=O)c2ccc(OC)c(OC)c2)cc1OC | ? | - | 0 | 0 | -
CCCCNC(=S)NCc1ccc2[nH]c3c(c2c1)CCCC3 | - | - | - | 0 | 0
CCC(OC(=O)c1nsc(Cl)c1Cl)C(=O)NC(C)(C)C (stereo not given) | - | - | - | 0 | 0
CCOC(=O)c1ccc(NC(=S)N2CCN(CCN=CC3=C(O)CC(C)(C)CC3=O)CC2)cc1 | - | - | - | 0.5µM | 0
O=C(N/N=C\c1ccc2c(c1)CCC2)c1ccccc1O | - | 0 | - | 0[13.5 µM] | 0
Cc1ccccc1-n1sc2cc(F)ccc2c1=O | - | - | - | 0.562µM | 0
Cc1ccc(NC(=O)c2ccccc2NS(=O)(=O)c2ccc(Cl)s2)cc1 | -82 | 0 | - | 0 | 0
CCOC(=O)c1c(NC(=O)c2cc(OCC)c(OCC)c(OCC)c2)sc2c1CCCCC2 | - | - | 0 | - | -
CC[C@@H]1Cn2c(c3nc(-c4cc(Cl)cc(Cl)c4Cl)nc-3n(C)c2=O)N1 | - | ? | - | ? | 0
Cc1ccc(-n2nnnc2C(Cl)(Cl)c2nnnn2-c2ccc(C)cc2)cc1 | 0 | 3.5µM | 0 | 1.3µM | 0
Nc1cccc(OCc2nc(N)nc(N)c2-c2ccc(Cl)cc2)c1 | - | 0 | - | 0[13.5 µM] | 0
Cc1ccc(N2C(=O)C(Cl)=C(NCc3ccccc3)C2=O)c(C)c1 | 0 | 0 | 0 | 0 | 0
O=c1c2ccccc2c(/C=N/NS(=O)(=O)c2ccccc2)c(O)n1-c1ccccn1 | - | - | - | ? | 0
O=C1/C(=C\c2ccco2)SC(=S)N1C1CCS(=O)(=O)C1 (stereo not given) | - | - | - | 22.4µM | -
O=C1[C@H]2[C@H]3[C@H](O)[C@H](O)C/C(=N/OCc4ccccc4)[C@H]3CC[C@@H]2C(=O)N1C1CCCCC1 | - | - | - | 0[13.5 µM] | -
Cc1ccc([N+](=O)[O-])cc1S(=O)(=O)Nc1ccc(N2CCOCC2)cc1 | - | - | - | 0 | 0
N#C/C(=C\c1cc(Br)c(O)c(Br)c1)c1nc2ccccc2c(=O)[nH]1 | - | - | 0 | - | -
Cc1cccc(CN2CCc3c(OCC(=O)NCc4ccco4)cccc3C2=O)c1 | 0 | 0 | - | 22µM | 0
O=S(=O)(Nc1ccc(S(=O)(=O)N2CCCCC2)cc1)c1ccc(Br)s1 | 0 | 0 | 0 | 1.4µM | 0
COCC(=O)C(C(=O)OC)[C@H](CCc1ccccc1)NC(=O)OC (stereo not given in full) | - | 0 | - | 0 | 0
SMILES | PNC assembly inh | HPGD block | IMPase inh | ALDH1A1 inh | IMPase Li cell
Cc1cc(SCCC(=O)O)nc2c(C)cccc12 | 0 | ? | ? | 0 | 10µM
O=C(NC(=S)NCC1CCCO1)c1ccccc1[N+](=O)[O-] (stereo not given) | - | - | - | ? | 0
CCCCC/C=C\C\C=C/C=C/C=C/[C@@H](SC[C@H](NC(=O)CC[C@H](N)C(=O)O)C(=O)NCC(=O)O)[C@@H](O)CCCC(=O)O | - | - | - | ? | 0
O=C(CCNc1ccc(Cl)cc1)c1cccs1 | ? | 0 | 0 | 3.16µM | 0
c1coc(-c2nnc3sc(Cc4cccs4)nn23)c1 | 0 | ? | 0 | 20µM | 0
N#C/C(=C/c1ccc(N2CCCCCC2)o1)c1ccc(Cl)cc1 | 0 | ? | 0 | 7.9µM | 0
CC(=O)Nc1c(C(=O)N2CCOCC2)cnn1-c1ccc(C)c(C)c1 | 0 | 0 | 0 | 0 | 0
O=[N+]([O-])c1cccc(CNc2ccc3c(c2)CCC3)c1 | 0 | 0 | - | 22µM | 0
FC(F)Oc1ccc(NC(=S)NCC2COc3ccccc3O2)cc1 (stereo not given) | 0 | 0 | - | 0 | 0
O=C1c2ccccc2C(=O)C1(c1ccccc1)N1CCN(c2cccc(Cl)c2)CC1 | - | - | 0 | - | -
